SNCA expr inhib – reduces expression of the alpha-synuclein gene; HEK-293 SNCA-luciferase knock-in, luminescence, 24 h; Potency, µM (doses to about 57.2 µM), inactives show at the top dose activity change, negative = inhibition, actives largely listed as inhibitors; 0.17% of 140,000 active;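 further: plate controls were DMSO cells for no effect and cell-free wells for full effect; nearly all actives have a fitted effect of over 45% in size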
NPR1 antag – human Npr1 receptor antagonism; 1.6% of 76,000 active; Potency, µM (top dose mostly 46.3 µM), inactives show top-dose activity change, negative = inhibition, usual class: inhibitors; HEK293 hNpr1 GloSensor cGMP, ANP-stimulated luminescence; P16066; calls by dose curve; further: nearly all actives have a fitted effect of over 60% in size
Target sequence (P16066 whole entry, looked up): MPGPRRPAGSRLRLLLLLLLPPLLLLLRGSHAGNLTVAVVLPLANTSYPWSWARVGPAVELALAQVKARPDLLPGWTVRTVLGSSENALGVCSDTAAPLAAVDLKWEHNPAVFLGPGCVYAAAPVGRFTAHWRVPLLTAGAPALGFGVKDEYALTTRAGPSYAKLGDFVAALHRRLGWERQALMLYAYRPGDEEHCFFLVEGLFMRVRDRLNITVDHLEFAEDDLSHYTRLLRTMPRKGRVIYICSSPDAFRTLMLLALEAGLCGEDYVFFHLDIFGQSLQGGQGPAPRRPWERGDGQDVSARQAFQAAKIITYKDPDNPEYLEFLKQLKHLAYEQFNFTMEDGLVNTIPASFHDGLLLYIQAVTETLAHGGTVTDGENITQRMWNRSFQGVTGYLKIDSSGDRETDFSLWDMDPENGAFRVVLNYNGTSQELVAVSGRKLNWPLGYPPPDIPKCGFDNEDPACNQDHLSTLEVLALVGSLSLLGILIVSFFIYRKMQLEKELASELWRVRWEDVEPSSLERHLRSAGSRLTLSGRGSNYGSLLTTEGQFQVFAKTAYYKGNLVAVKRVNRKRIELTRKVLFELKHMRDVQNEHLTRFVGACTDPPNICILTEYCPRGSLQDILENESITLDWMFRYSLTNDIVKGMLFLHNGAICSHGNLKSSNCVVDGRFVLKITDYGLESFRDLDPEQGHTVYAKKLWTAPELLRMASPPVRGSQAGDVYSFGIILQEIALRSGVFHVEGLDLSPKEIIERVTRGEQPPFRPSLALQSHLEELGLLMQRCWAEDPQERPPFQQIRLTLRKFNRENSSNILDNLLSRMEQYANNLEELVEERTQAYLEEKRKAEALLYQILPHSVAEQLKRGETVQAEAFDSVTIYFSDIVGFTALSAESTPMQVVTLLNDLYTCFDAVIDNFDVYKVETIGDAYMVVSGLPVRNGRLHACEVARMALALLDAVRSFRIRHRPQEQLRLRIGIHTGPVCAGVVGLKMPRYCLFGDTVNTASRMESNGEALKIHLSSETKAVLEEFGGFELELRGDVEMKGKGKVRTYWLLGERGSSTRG
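HEK293 cells stably expressing human Npr1 and cGMP GloSensor pGS-40F, loaded 2 h with 2% GloSensor reagent, given compound 30 min at room temperature. Luminescence read before and 20 min after 0.1 nM hNppA.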
3T3 cytotox – cytotoxic compounds in NIH 3T3 cells; NIH 3T3 viability, CellTiter-Glo ATP luminescence, 48-72 h; Potency, µM (series often up to 96.7 µM), inactives show at the top dose activity change, negative = cytotoxicity, usual class: inhibitors; 4.3% of 94,000 active; further: nearly all actives have a fitted effect of over 55% in size
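Cytotoxicity is measured as loss of cellular ATP: NIH 3T3 cells (400/well) are exposed to compound for 48 or 72 hr at 37 °C, then CellTiter-Glo luminescence is imaged after 10 min at room temperature.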
SNCA viab count – counter-screen for SNCA expression inhibitors: cell viability | HEK-293-SNCA-luc viability, GF-AFC fluorescence, 24 h | Potency, µM (titrated, usually from 57.1 µM), without a hit: top-dose activity change, negative = cytotoxicity, usual class: cytotoxic | 0.12% of 150,000 active | AID 1671193;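 further: 0% = DMSO-treated cells and -100% = medium-only wells without cells; nearly all actives have a fitted effect of over 30% in size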
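Cytotoxicity counterscreen: after 24 h compound treatment of genome-edited SNCA-luciferase HEK-293 cells, live-cell protease substrate GF-AFC read by fluorescence after 30 min; activity scaled between DMSO (0%) and medium-only (-100%), curves Hill-fitted.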
HEK293 tox – cytotoxic compounds in HEK 293 cells. HEK 293 viability, ATP luminescence (CellTiter-Glo), 48-72 h. Potency, µM (doses to about 115 µM), without a hit: at the highest dose activity change, negative = cytotoxicity, usual class: inhibitors. 6.6% of 94,000 active; further: nearly all actives have a fitted effect of over 60% in size
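HEK 293 cells seeded at 250 cells/well were exposed to compound for 48 or 72 hr at 37 degree Celsius. Viability taken as ATP content by CellTiter-Glo luminescence.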
Luciferase inh – blocks purified firefly luciferase enzyme activity; P08659; purified P. pyralis luciferase, luminescence, biochemical; Potency, µM (doses to about 115 µM), actives largely listed as inhibitors; 2.5% of 76,000 active; further: nearly all actives have a fitted effect of over 65% in size
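Luminescence read by CCD imager after adding enzyme (10nM final) to wells holding compound, titrated in qHTS. Substrates 10uM each D-luciferin and ATP; buffer 50mM Tris acetate pH 7.5, 10mM Mg acetate, Tween-20, BSA.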
The depositor's hits bear a star; ! = not confirmed by another sample; [ ] = dose if it differs, or a comment. Hits are enriched below; roughly 7.4% of the tested compounds scored in any of these assays. Unless noted, the call rests on the fitted dose curve; in most records, active means well fitted curve in the direction sought with a large enough effect; inconclusive means small, poorly fitted or top-dose-only effect, or another doubt; inactive means no such curve, though single readings can be large; an effect the other way counts as inactive or inconclusive. Unless noted, on the % scale 0 is the no-effect control and ±100 the full control effect; potency means the concentration at half of the fitted maximal effect.

COc1ccc(NC(=O)Cn2c(-c3ccc(F)cc3)nc(C)c(CCO)c2=O)cc1OC was read as SNCA expr inhib inconclusive, NPR1 antag -5.6%, 3T3 cytotox inconclusive, SNCA viab count -15.1%, HEK293 tox inconclusive and Luciferase inh inactive.
Screening CSc1ccc(-c2ccc3c(c2)C(=O)N2CCN(C(=O)CCC(=O)O)C[C@H]2C(=O)N3)cc1 returned SNCA expr inhib -2.8%, NPR1 antag 3.7%, 3T3 cytotox -3.7%, SNCA viab count -1.5%, HEK293 tox -1.6% and Luciferase inh 31.6µM*.
For Cc1ccc(-c2nc(C(=O)N3CCN(c4cccc(C)c4)CC3)no2)cc1 the results were SNCA expr inhib 5.8%, NPR1 antag 4.4%, 3T3 cytotox inconclusive, SNCA viab count -7.2%, HEK293 tox inconclusive and Luciferase inh 17.8µM*.
`N#Cc1ccc(C(=O)NC2CCN(c3cc(-c4ccc(Cl)cc4)[nH]n3)C2)cc1` (stereo unspecified) gave SNCA expr inhib -3.2%, NPR1 antag inconclusive, 3T3 cytotox inconclusive, SNCA viab count -7.3%, HEK293 tox 44.7µM* and Luciferase inh inactive.
`O=C1NC2(CCN(CC3CC3)CC2)COc2ccccc21` gave SNCA expr inhib -26.3%[87.6 µM], NPR1 antag 5.5%[70.6 µM], 3T3 cytotox inconclusive, SNCA viab count -4.6%[87.6 µM], HEK293 tox inconclusive and Luciferase inh inactive.
For CCCCNC(=O)c1cccc2c1CCN2C(=O)C1CC1 the results were SNCA expr inhib 8.6%, NPR1 antag -2.4%, 3T3 cytotox inconclusive, SNCA viab count 3.2%, HEK293 tox 3.3% and Luciferase inh inactive.
Screening Cc1cc(C)cc(-c2ccc(CN3CCCC3C(=O)NCCc3ccccc3)cc2)c1 (stereo unspecified) returned SNCA expr inhib -11.5%, 3T3 cytotox 31.6µM*, SNCA viab count -18.1% and HEK293 tox 39.8µM*.
For COCC(=O)N1CCN(C(=O)c2nc3cccnc3n(Cc3ccc(OC)cc3)c2=O)CC1 the results were 3T3 cytotox -10.2% and HEK293 tox 3.6%.
c1ccc(Oc2ccc(Nc3cnc4ccc(N5CCOCC5)nn34)cc2)cc1 was read as SNCA expr inhib inconclusive, NPR1 antag inconclusive, 3T3 cytotox 44.7µM*, SNCA viab count 6.7%[87.6 µM], HEK293 tox inconclusive and Luciferase inh inactive.
CNC(=O)c1cc(C2CC2)nc2c1c(C1CCN(C(=O)Cc3ccccn3)CC1)nn2C was read as 3T3 cytotox inactive and HEK293 tox 0.5%.
For COc1ccc(-c2nc3ccccc3o2)cc1NC(=O)c1ccc(OCC(C)C)cc1 the results were SNCA expr inhib 27.3% and SNCA viab count 4.8%.
Screening Cc1cc(C)cc(-c2ccc(CN3CCCC3C(=O)NCc3ccc4c(c3)OCO4)cc2)c1 (stereo unspecified) returned SNCA expr inhib -16.0%, 3T3 cytotox 35.5µM*, SNCA viab count 2.2% and HEK293 tox 50.1µM*.
`CSc1ccc(-c2cccc(C(=O)NCC(=O)NCc3ccc(F)cc3)c2)cc1` gave SNCA expr inhib -23.8%, 3T3 cytotox inconclusive, SNCA viab count -3.4% and HEK293 tox 15.8µM*.
Screening CCC(CC)C(=O)N1CCC2(CC1)CC(N(Cc1ccc(F)cc1)C1CC1)CCO2 (stereo unspecified) returned SNCA expr inhib -27.4%, NPR1 antag -24.5%, 3T3 cytotox inconclusive, SNCA viab count 5.0%, HEK293 tox 39.8µM* and Luciferase inh inactive.
Screening Cc1cc(Cn2cc3c4c(cccc42)[C@H](CC(C)C)N[C@H](C(=O)NCCN(C)C)C3)no1 returned SNCA expr inhib 10.6%, NPR1 antag 6.3%, 3T3 cytotox 22.4µM*, SNCA viab count -2.4%, HEK293 tox 35.5µM* and Luciferase inh inactive.
`O=C(Nc1ccccc1)N1CCC(Oc2ccccc2-c2nc(-c3ccccc3)no2)C1` (stereo unspecified) gave SNCA expr inhib -23.4%, NPR1 antag 0.1%, 3T3 cytotox 31.6µM*, SNCA viab count -29.1%, HEK293 tox 25.1µM* and Luciferase inh inconclusive.
O=C(c1ccco1)N1CCCn2cc(-c3ccc4c(c3)OCO4)nc21 was read as SNCA expr inhib 4.9%, NPR1 antag 5.3%, 3T3 cytotox inactive, SNCA viab count 1.4%, HEK293 tox inconclusive and Luciferase inh inactive.
`CC1(CCCCc2ccccc2)COc2ccc(C(=O)N3CCOCC3)cc2N1` (stereo unspecified) gave SNCA expr inhib inconclusive, NPR1 antag inconclusive, 3T3 cytotox inconclusive, SNCA viab count 1.9%[87.6 µM], HEK293 tox inconclusive and Luciferase inh inactive.
Cc1ccc(C2(C(=O)N[C@@H]3COCC[C@@H]3OCc3ccccc3)CC2)cc1 was read as SNCA expr inhib -4.8%, NPR1 antag -9.9%, 3T3 cytotox inconclusive, SNCA viab count -23.4%, HEK293 tox 44.7µM* and Luciferase inh inactive.
For CN1CCN(c2ccc3ncc(Nc4ccc(Cl)c(C(F)(F)F)c4)n3n2)CC1 the results were SNCA expr inhib inconclusive, NPR1 antag inconclusive, 3T3 cytotox inconclusive, SNCA viab count 12.9%[87.6 µM], HEK293 tox 79.4µM* and Luciferase inh inactive.
`COc1ccccc1-c1ccc(CN2CCCCC2C(=O)NCC(F)F)cc1` (stereo unspecified) gave 3T3 cytotox 44.7µM*! and HEK293 tox inconclusive.
`CN(C)CCN(C)C(=O)c1ccc2c(c1)NC(C)(COc1ccccc1)CO2` (stereo unspecified) gave SNCA expr inhib -16.5%[87.6 µM], NPR1 antag -5.9%[70.6 µM], 3T3 cytotox 89.1µM*, SNCA viab count 7.1%[87.6 µM], HEK293 tox inconclusive and Luciferase inh inactive.
Screening Cc1ccc(C(=O)N2CCCC2C(=O)N2CCC(N3Cc4ccccc4C3=O)CC2)cc1 (stereo unspecified) returned SNCA expr inhib -14.7%, 3T3 cytotox -28.8%, SNCA viab count inconclusive and HEK293 tox inconclusive.
`COc1ccc(C2(C(=O)NC3CCCc4c3[nH]c3c(Cl)cccc43)CCOCC2)cc1` (stereo unspecified) gave SNCA expr inhib inconclusive, NPR1 antag inconclusive, 3T3 cytotox 22.4µM*, SNCA viab count -21.7%, HEK293 tox 44.7µM* and Luciferase inh inactive.
COCCNC(=O)c1cc(-c2cccc(C(F)(F)F)c2)c2cccn2n1 was read as SNCA expr inhib 5.0%, 3T3 cytotox inconclusive, SNCA viab count -1.4% and HEK293 tox 31.6µM*.
For CSc1ccc(CNC(=O)c2noc(-c3ccc(F)cc3)n2)cc1 the results were SNCA expr inhib 8.0%, NPR1 antag -9.2%, 3T3 cytotox inconclusive, SNCA viab count -9.3%, HEK293 tox -27.4% and Luciferase inh 28.2µM*.
COCCCn1c(=O)c(C(=O)N2CCN(C(=O)OC)CC2)nc2cccnc21 was read as SNCA expr inhib -11.9%, 3T3 cytotox -16.0%, SNCA viab count -11.6% and HEK293 tox inactive.
